AddAB inh: less growth of phage-infected E. coli with AddAB; 330,000 tested, 0.29% active; E. coli expressing H. pylori AddAB, absorbance growth; inhibition, % at 11.9 µM; in the data active means inhibition above about 12%
Tat transport: inhibitors of E. coli Tat protein transport | E. coli MC4100 TorA-mCherry Tat export, fluorescence | inhibition, % at 10 µM | 340,000 tested, 0.036% active | AID 488895;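 active means mean replicate inhibition at least 50% and at least half of replicates individually reaching 50%; inconclusive means only one of the two criteria met; inactive means neither criterion met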;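 further: exported cargo escapes ClpAP degradation while cytoplasmic cargo is degraded and loses fluorescence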
AI-2 QS mod: modulates the Vibrio harveyi AI-2 quorum sensing system | activity change, % at 7.5 µM | 300,000 tested, 0.4% active | Vibrio harveyi JMH597 AI-2 luminescence/OD600 ratio, 9 h; active compounds read low; strain lacks LuxN and CqsS sensors; 0 = neutral-control median; in the data active means activity change below about -75%, passing the limit was not always enough; inconclusive means no clear call, values can overlap the other calls;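 further: luminescence divided by OD600 gain over 9 h not by final OD600 alone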
phage Ecoli inh: E. coli growth loss with phage present; growth absorbance; inhibition, % at 11.9 µM; 360,000 tested, 0.26% active; in the data active means inhibition above about 11%
E coli growth-1: counter-screen for AddAB inhibitors: E. coli growth inhibition | E. coli V3065 growth, OD600 absorbance, 18 h | inhibition, % at 11.9 µM | 330,000 tested, 0.27% active;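 active means inhibition above the campaign's mean inhibition across all tested compounds plus 3 SD, cut at about 9.9% in these data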;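 further: uninfected addAB+ strain grown without phage in ampicillin broth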
E coli growth-2: inhibitors of Escherichia coli growth; 330,000 tested, 0.21% active; OD600, 23 h; active compounds read low; AID 1053175; OD600 absorbance (test concentration not listed);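 active means OD600 absorbance below the run mean of sample wells minus 3.6 SD, in any replicate, cut at about 0.56 in these data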
AddAB confirm: growth loss of T4-infected E. coli expressing H. pylori AddAB, confirmed | shares compounds with AddAB inh | E. coli V3065 expressing H. pylori AddAB, T4 phage, OD; T4 phage with gene 2 nonsense mutations | inhibition, % at 11.9 µM | 880 tested, 64% active | AID 488942;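 active means mean inhibition above a set limit taken from the earlier primary screen, cut at about 13% in these data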;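 further: higher means less bacterial growth since AddAB block lets phage replicate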
RecBCD counter: counter-screen: growth loss of RecBCD+ E. coli with mutant T4 phage; shares compounds with AddAB inh; E. coli V66 + mutant T4 phage, OD growth; inhibition, % at 11.9 µM; 880 tested, 73% active; AID 488955;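 active means mean inhibition above the mean of solvent-only control wells plus 3 SD, cut at about 4% in these data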;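 further: optical density read after an 18 h incubation at 37 °C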
Bact viability: counter-screen for AddAB inhibitors: inhibitors of bacterial viability | shares compounds with AddAB inh | absorbance (AddAB counterscreen) | inhibition, % at 11.9 µM | 880 tested, 35% active; in the data active means inhibition above about 25%
Each line names hits and unclear results; the compound was inactive in the other large screens (follow-up assays come after a bar, where shown). Shown are actives, neighbours in structure and some others; about 0.79% of the full set was active somewhere.

CCn1cc(C(=O)NCc2ccncc2)c(=O)c2cc(F)c(N3CCN(C(=O)c4ccco4)CC3)cc21	AddAB inh 98.3, E coli growth-1 91.6, E coli growth-2 0.071 (no result: Tat transport) | AddAB confirm 98.8 | RecBCD counter 8.0 | Bact viability 88.0
CCn1cc(C(=O)NCc2ccc3c(c2)OCO3)c(=O)c2cc(F)c(N3CCN(C(=O)c4ccco4)CC3)cc21	AddAB inh 97.1, E coli growth-1 90.9, E coli growth-2 0.052 | AddAB confirm 99.0 | RecBCD counter 10.3 | Bact viability 97.8
CCn1cc(C(=O)O)c(=O)c2cc(F)c(N3CCN(C(=S)NC(=O)c4ccccc4Cl)CC3)cc21	AddAB inh 98.0, E coli growth-1 84.1, E coli growth-2 0.075 | AddAB confirm 101.8 | RecBCD counter 100.0 | Bact viability 101.8
Cc1ccc2nc(/C(C#N)=C\c3ccc([N+](=O)[O-])o3)[nH]c2c1	AddAB inh 43.3, AI-2 QS mod inconclusive, E coli growth-1 10.1 | AddAB confirm 67.4 | RecBCD counter 5.2 | Bact viability inactive
O=C(NCCNCCO)C1(C(F)(F)F)CC(=CCCO)CCCO1 (configuration not stated)	none (no result: AddAB inh, Tat transport, AI-2 QS mod, phage Ecoli inh, E coli growth-1)
COc1cccc(/C=N\NC(=O)c2ccc(Cn3cc(Br)c([N+](=O)[O-])n3)o2)c1O	AddAB inh 16.4, E coli growth-1 9.9 (no result: E coli growth-2) | AddAB confirm 30.7 | RecBCD counter 7.1 | Bact viability inactive
CCOC(=O)CC1c2cc(C(F)(F)F)ccc2S(=O)(=O)N1C(C)C (configuration not stated)	none (no result: AddAB inh, Tat transport, AI-2 QS mod, phage Ecoli inh, E coli growth-1)
COc1cccc(-c2cnc(C(O)c3ccc(F)cc3)[nH]2)c1 (configuration not stated)	none (no result: AddAB inh, Tat transport, AI-2 QS mod, E coli growth-1, E coli growth-2)
O=C(Nc1ccc([N+](=O)[O-])cc1)Nc1ccc(OC(F)F)c(Cl)c1	AddAB inh 14.9, phage Ecoli inh 12.9, E coli growth-1 14.7, E coli growth-2 0.288 (no result: AI-2 QS mod) | AddAB confirm 15.2 | RecBCD counter 17.0 | Bact viability inactive
Cc1cc(/C=N/n2c(COc3ccccc3)nc3ccccc3c2=O)c(O)c([N+](=O)[O-])c1	AddAB inh 14.7, E coli growth-1 13.1 (no result: E coli growth-2) | AddAB confirm inactive | RecBCD counter 14.2 | Bact viability inactive
CC1(C)Oc2ccc3ccc(=O)oc3c2CC1OC1OC(CO)C(O)C(O)C1O (configuration not stated)	none (no result: AddAB inh, Tat transport, AI-2 QS mod, phage Ecoli inh, E coli growth-1)
CCCOc1ccc(CC(=O)NN=Cc2ccc(F)cc2)cc1	none (no result: AddAB inh, Tat transport, AI-2 QS mod, phage Ecoli inh, E coli growth-1)
COc1cccc(C=NNC(=O)CSc2nnc(C)n2-c2ccccc2)c1OC	none (no result: AddAB inh, Tat transport, AI-2 QS mod, phage Ecoli inh, E coli growth-1)
O=C(N/N=C\c1ccc(F)cc1)c1ccc(F)cc1	none (no result: E coli growth-2)
CC(C)CCN1C(N(C)C)=NCC1C (configuration not stated)	none (no result: AddAB inh, Tat transport, AI-2 QS mod, phage Ecoli inh, E coli growth-1)
Cc1ccnc2c1ccc1ccccc12	none
CC1=NN(C(=O)c2ccc(Cn3cc(Br)c([N+](=O)[O-])n3)o2)C(O)(C(F)(F)F)C1 (configuration not stated)	AddAB inh 18.3 | AddAB confirm inactive | RecBCD counter inactive | Bact viability inactive
CCCC(=O)NC(Nc1ccc(S(=O)(=O)Nc2cc(C)on2)cc1)(C(F)(F)F)C(F)(F)F	AddAB inh 15.5 | AddAB confirm inactive | RecBCD counter inactive | Bact viability inactive
COc1ccc2c(CC(=O)OCC(=O)Nc3cccc(S(N)(=O)=O)c3)coc2c1	AddAB inh 97.5, E coli growth-1 96.4 | AddAB confirm inactive | RecBCD counter inactive | Bact viability inactive
COC(=O)C1=C(C(=O)OC)C2N(C)c3ccccc3[C@@]23CC(CO)N(C(=O)C2CCC2)C3=N1 (some centres not stated)	none (no result: AddAB inh, Tat transport, AI-2 QS mod, phage Ecoli inh, E coli growth-1)
O=C(COC(=O)c1ccccc1)Nc1ncc([N+](=O)[O-])s1	none (no result: AI-2 QS mod)
